HCMV inh: blocks human cytomegalovirus replication; HFF cells, HCMV-luciferase reporter, 72 h; stronger effect = lower value; activity change, negative = inhibition, % at 57.5 µM; 4.5% of 410,000 active; in the data active means activity change below about -60%; inconclusive means no clear call, values can overlap the other calls; inactive means above about -39%
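Compounds were evaluated in HFFs infected with an HCMV luciferase reporter virus (MOI 1 PFU/cell). Luciferase in lysates collected 72 h post infection served as the replication measure.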
FMDV antiviral: antivirals against foot and mouth disease virus. 1.2% of 410,000 active. FMDV antiviral cell-based qHTS. Potency, µM (top dose mostly 57.9 µM), without a hit: at the top dose activity change, negative = inhibition, usual class: inhibitors. AID 1159524; calls by dose curve; tested in HEK293T cells; further: read-out not given here; potency means the concentration at half of the fitted maximal effect; nearly all actives have a fitted effect of over 45% in size
HCV inh: blocks hepatitis C virus. Potency, µM (top dose mostly 41.8 µM), inactives show top-dose activity change, negative = inhibition, usual class: inhibitors. 3.4% of 340,000 active. Huh7.5.1 HCVcc-Cre infection, luciferase reporter, 44 h; active means well fitted inhibition curve with a large enough effect; inconclusive means small, poorly fitted or top-dose-only effect, or another doubt; inactive means no such curve, though single readings can be large or run the other way; further: potency means the concentration at half of the fitted maximal effect
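Infectious HCV cell culture screen: compound-treated cells (1,000/well, pre-plated 4 h) are infected with HCVcc-Cre at roughly 0.5 moi and grown 44 h. Infection is quantified by luciferase signal after 15 min substrate incubation at room temperature.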
MARV entry inh: Marburg virus entry inhibition. Marburg virus pseudotyped entry inhibition, cell reporter. Potency, µM (titrated, usually from 37.8 µM), without a hit: top-dose activity change, negative = inhibition, usual class: inhibitors. 1.8% of 300,000 active; calls by dose curve; tested in HEK293 cells; further: potency means the concentration at half of the fitted maximal effect
Lassa entry inh: Lassa virus entry inhibition. Lassa virus pseudotype entry inhibition, cell reporter. Potency, µM (titrated, usually from 37.9 µM), for the others: at the highest dose activity change, negative = inhibition, actives largely listed as inhibitors. 1.2% of 300,000 active; calls by dose curve; tested in HEK293 cells; further: potency means the concentration at half of the fitted maximal effect; nearly all actives have a fitted effect of over 50% in size
The depositor's hits bear a star; ? = inconclusive; nt = no result given; [ ] = remark or other dose. Shown are actives, neighbours in structure and some others; about 7.9% of the full set was active somewhere. On the % scale 0 is the no-effect control and ±100 the full control effect.

SMILES	HCMV inh	FMDV antiviral	HCV inh	MARV entry inh	Lassa entry inh
COc1cccc(OCCCCn2c(-c3ccc(Cl)cc3)nc3ccccc3c2=O)c1	16	0%	nt	27%[46.1 µM]	25%[46.1 µM]
CCOCCC(=O)Nc1ccc2c(c1)c(=O)n(C)n2Cc1cccc(C(F)(F)F)c1	-62*	0%	nt	nt	nt
COc1cc(NC(=O)c2ccc(OCc3c(C)noc3C)c(OC)c2)cc(OC)c1	-3	?	?	nt	nt
Cc1ccc(NS(=O)(=O)c2ccc(Cl)c(C(=O)Nc3ccccc3-c3nc4ccccc4[nH]3)c2)cc1C	-85*	-46%	3.5µM*	?	?
CCc1cccc(NC(=O)CN2c3ccccc3S(=O)(=O)c3ccccc32)c1	32	-3%	nt	nt	-9%[46.1 µM]
O=C1[C@H]2[C@H]3[C@H](O)[C@H](O)C/C(=N\OC[C@@H](O)COCc4ccco4)[C@@H]3CC[C@H]2C(=O)N1C[C@@H]1CCCO1	nt	nt	nt	4%[14.2 µM]	nt
N#Cc1ccc(C(=O)Nc2cc(S(=O)(=O)Nc3ccc(Cl)cc3)ccc2N2CCCCC2)cc1	?	50%	?	?	?
COc1ccccc1CCN1COc2c(cc3c(C)c(C)c(=O)oc3c2C)C1	4	-7%	nt	?	6%[46.1 µM]
CCCOc1ccc(C(=O)Nc2cccc(NC(=O)c3ccc(Cl)cc3Cl)c2)cc1	-91*	-10%	nt	nt	-23%[46.1 µM]
Cc1ccc(NC(=O)CSc2nc(-c3ccccc3Cl)nc3cc(=O)[nH]n23)c(C)c1	-14	-15%	nt	nt	4%[46.1 µM]
CCN(CC)c1ccc(C=C2C(=O)N(C)C(=S)N(C)C2=O)o1	1	-3%	3%	?	-5%
COc1ccc(CNC(=O)C2CCN(Cc3nc(-c4ccc(Cl)cc4)oc3C)CC2)cc1	21	0%	nt	9%[46.1 µM]	1%[46.1 µM]
C=CCNC(=O)C1CCN(c2nc(C)cc(-c3ccccc3)n2)CC1	50	38%	2.8µM*	7%	?
C=CCNc1nc(-c2ccc(Cl)cc2)cs1	13	13%	?	-9%	11%
Cc1cc(-c2ccc(C)c(S(=O)(=O)N(C)c3ccc(C)c(C)c3)c2)on1	-39	40µM*	nt	nt	-23%[46.1 µM]
Cc1ccc(NS(=O)(=O)c2ccc3nc(-c4ccccc4)[nH]c3c2)cc1Cl	-10	52%	nt	16%[46.1 µM]	?
CCN(CC)CCCNC(=O)c1c(O)c2ccccc2n(Cc2ccccc2)c1=O	-19	-17%	-20%	14µM*	?
COc1cccc(CNC(=O)c2ccc3c(c2)nc2n3CCOC2)c1OC	8	-4%	nt	nt	6%[46.1 µM]
CCOC(=O)N(C)c1c(CC)nc2c(OCc3ccc(Cl)cc3)cccn12	-89*	-16%	nt	nt	nt
Cc1cccc(C)c1NC(=O)CN1C(=O)S/C(=C\c2cccn2-c2cccc(C(=O)O)c2)C1=O	-73*	-10%	2%	12%	10%
Cc1ccc(-n2nc(CO)c(C(=O)NCC(c3ccccc3)c3ccccc3)n2)cc1	39	-15%	nt	0%[46.1 µM]	-2%[46.1 µM]
c1ccc(C2NCCc3c2[nH]c2ccccc32)cc1 (stereo unspecified)	nt	nt	nt	23%[14.2 µM]	nt
CC(=O)Oc1ccccc1C(=O)C=Cc1cccc([N+](=O)[O-])c1	-77*	28µM*	?	?	?
COc1ccc(S(=O)(=O)Nc2ccccc2C(=O)NC2CC2)cc1NC(C)=O	31	8%	1%	nt	nt
COc1ccc(NC(=O)c2ccccc2SCc2ccccc2)cc1	-106*	1%	nt	nt	nt
SMILES	HCMV inh	FMDV antiviral	HCV inh	MARV entry inh	Lassa entry inh
Cc1cccc(NC(=O)Cn2cc(C(=O)c3ccco3)c3ccccc32)c1C	-88*	0%	nt	?	-25%[46.1 µM]
CCOC(=O)C1CCN(c2ncnc3c2c(-c2ccccc2)cn3-c2ccccc2)CC1	-38	-29%	10µM*	?	?
CCN(CC)S(=O)(=O)c1ccc2c(c1)nc(SCC(N)=O)n2-c1ccc(OC)cc1	-30	-28%	-17%	-10%	13µM*
CC(C)OCCCNC(=O)CSc1c2c(nc3ccc(Cl)cc13)CCCC2	32	?	nt	-19%[46.1 µM]	-13%[46.1 µM]
COc1ccc(Br)cc1CNC(=O)c1nn(-c2ccc(C)cc2)c(=O)c2c1c1ccccc1n2C	23	9%	nt	-4%[46.1 µM]	0%[46.1 µM]
N#C/C(=C/c1ccc(N2CCOCC2)o1)c1ccc(Br)cc1	72	0%	?	10%	0%
C=CCC(C#N)(c1ccc(OC)c(OC)c1)c1cnccn1 (stereo unspecified)	-65*	-10%	-1%	nt	nt
CCc1ccc(NC(=O)c2cnn(-c3ccccc3)c2C)cc1	69	-16%	?	10µM*	?
CC(C)(C)NC(=O)C(c1ccc(O)cc1)N(C(=O)CCC(=O)Nc1nccs1)c1cccc(F)c1 (stereo unspecified)	4	16%	-6%	2.3µM*	0%[46.1 µM]
Cc1ccc(NS(=O)(=O)c2cc(C(=O)Nc3cccc([N+](=O)[O-])c3)ccc2C)cc1	-39	36%	?	?	18µM*
CCCCNC(=O)CN1CCN(c2ncc(NC(=O)c3ccc(Cl)cc3)cc2C(=O)O)CC1	11	-16%	nt	nt	17%[46.1 µM]
Cc1cc(CSc2ccccc2)ccc1NC(=O)c1ccc(Cl)c([N+](=O)[O-])c1	?	-27%	7.9µM*	26%[46.1 µM]	-3%
COc1cc(OC)c(OC)cc1/C=C1\CC(C)C/C(=C\c2cc(OC)c(OC)cc2OC)C1=O (stereo unspecified)	-99*	13µM*	?	nt	nt
O=C(NC(=S)Nc1ccc(N2CCN(C(=O)c3ccccc3)CC2)cc1)c1cccs1	-64*	?	32µM*	?	?
Cc1ccc(N(CC(=O)NCc2ccco2)S(=O)(=O)c2ccccc2)cc1	-7	23%	-6%	-14%	-3%
CCOCCc1nn2c(=O)cc(COC(=O)c3ccccc3NC(=O)c3cccs3)nc2s1	4	-10%	nt	nt	10%[46.1 µM]
N#Cc1cc(-c2ccccc2)cn(Cc2c(Cl)cccc2Cl)c1=O	?	-8%	-3%	-19%	4%
O=S(=O)(c1ccc2ccccc2c1)n1nc(-c2ccco2)nc1NCc1ccc(F)cc1	52	53%	nt	-10%[46.1 µM]	1%[46.1 µM]
CCOc1ccc(NC(=O)CN2C(C(=O)OC)=C(c3ccccc3)c3cc(Cl)ccc3S2(=O)=O)cc1	-9	-14%	nt	-1%[46.1 µM]	-1%[46.1 µM]
C=C1C(=O)O[C@H]2[C@H]1[C@@H](O)CC(=C)[C@@H]1CC(=O)[C@@H](C)[C@H]21	nt	22µM*	?	?	?
Cc1ccc(CNC(=O)C(=O)NCC2OCCN2S(=O)(=O)c2ccc(Br)cc2)cc1 (stereo unspecified)	?	?	nt	?	7.9µM*
Cc1nc(C)c(-c2csc(Nc3ccc(S(N)(=O)=O)cc3)n2)s1	-18	-19%	11µM*	?	?
COc1ccc(OC)c(-c2cc(C3CCN(c4ncccc4[N+](=O)[O-])CC3)[nH]n2)c1	-29	?	11µM*	?	?
COc1ccc(CCC(=O)Nc2ccc(C)c(S(=O)(=O)N(C)C)c2)cc1OC	-77*	10µM*	?	11µM*	-1%
Cc1ccc(NC(=O)Nc2cccc([N+](=O)[O-])c2)nc1	13	38%	-7%	-2%[46.1 µM]	0%

Screening data as filed in PubChem.
